Source: PubChem BioAssay
The source made the active and inactive calls. Unless noted, the rule behind the calls is not given here.

Assays:
[1] = resazurin metabolic signal in HepG2 cells – cell-based, resazurin fluorescence, 24 h, PK04 Diversity Set, profiling panel (AID 1172); settings: HepG2 viability, higher = more signal; note: test concentration not given here
[2] = budding yeast growth changes without added modifier – OD600, strain BY4716, 24 h, basal condition, primary screen (AID 1173); settings: S. cerevisiae BY4716 growth, OD600, 24 h; higher = more signal, called active from +8 up or from −8 down
[3] = viability profiling in MM1S myeloma cells – cell-based, resazurin fluorescence, basal, 24 h, PK04 Diversity Set, profiling panel (AID 1174); settings: higher = more signal, called active from +8 up or from −8 down;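 note: MM1S multiple myeloma cell line; test concentration not given here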
[4] = target: Dihydroorotate dehydrogenase (quinone), mitochondrial (Plasmodium falciparum (isolate 3D7)) (UniProt Q08210); experiment: inhibition of P. falciparum DHODH – biochemical, C-terminal His tag, absorbance 600 nm, primary screen (AID 1175); settings: PfDHODH enzyme, DCIP absorbance 600 nm; higher = more signal, called active from +8 up or from −8 down;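 note: recombinant parasite enzyme with a five histidine tag at its C terminus; test concentration not given here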
[5] = inhibition of PAO1 biofilm formation – strain PAO1, LB-PBS medium, absorbance 600 nm, primary screen (AID 1176); note: test concentration not given here; settings: P. aeruginosa PAO1 growth/biofilm, A600, 12 h; higher = more signal
[6] = growth modulation of vineyard yeast isolate – strain RM11-1a, OD600, basal, 24 h, primary screen (AID 1177);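 note: cultures grown under basal conditions with no added stressor; test concentration not given here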; settings: S. cerevisiae RM11-1a growth, OD600, 24 h; higher = more signal, called active from +8 up or from −8 down
[7] = growth of efflux-deficient E. coli DRC39 – strain DRC39, OD650, 24 h, E. coli filamentation inducers, primary screen (AID 1178);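 note: growth measured as culture turbidity by optical density at 650 nm; test concentration not given here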; settings: E. coli DRC39 acrAB, higher = more signal, called active from +8 up or from −8 down
[8] = growth of efflux-deficient E. coli DRC39 – strain DRC39, OD650, 48 h, E. coli filamentation inducers, primary screen (AID 1179);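 note: screen aims at cell division blockers that make cells filament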; settings: E. coli DRC39 delta-acrAB growth, higher = more signal, called active from +8 up or from −8 down
[9] = viability profiling in RPMI8226 myeloma cells – cell-based, resazurin fluorescence, basal, 24 h, PK04 Diversity Set, profiling panel (AID 1180); settings: higher = more signal;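 note: RPMI8826 multiple myeloma cell line at 5000 cells per well; test concentration not given here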
[10] = target: E3 ubiquitin-protein ligase XIAP (Homo sapiens) (UniProt P98170); experiment: small molecules binding XIAP protein – biophysical, small-molecule microarray, fluorescence 635 nm, primary screen (AID 1181); settings: higher = more signal;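 note: score merges 667 nm emission and signal to noise over triplicate slides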
E3 ubiquitin-protein ligase XIAP (Homo sapiens), sequence (P98170 whole entry, looked up): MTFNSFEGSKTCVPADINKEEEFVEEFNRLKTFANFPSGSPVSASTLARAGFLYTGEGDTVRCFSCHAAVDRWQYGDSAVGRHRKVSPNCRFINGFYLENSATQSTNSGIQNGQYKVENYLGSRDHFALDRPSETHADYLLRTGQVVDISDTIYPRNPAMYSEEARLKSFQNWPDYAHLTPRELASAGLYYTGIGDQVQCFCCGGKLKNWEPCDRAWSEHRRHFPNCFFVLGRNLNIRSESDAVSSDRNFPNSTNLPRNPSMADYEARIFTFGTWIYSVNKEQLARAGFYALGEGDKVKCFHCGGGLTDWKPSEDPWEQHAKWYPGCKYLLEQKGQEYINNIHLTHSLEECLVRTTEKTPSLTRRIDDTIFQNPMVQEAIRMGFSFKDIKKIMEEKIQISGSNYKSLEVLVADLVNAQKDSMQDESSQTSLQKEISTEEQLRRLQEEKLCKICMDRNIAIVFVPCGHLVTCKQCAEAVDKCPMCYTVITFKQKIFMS

Dihydroorotate dehydrogenase (quinone), mitochondrial (Plasmodium falciparum (isolate 3D7)), sequence (Q08210 whole entry, looked up): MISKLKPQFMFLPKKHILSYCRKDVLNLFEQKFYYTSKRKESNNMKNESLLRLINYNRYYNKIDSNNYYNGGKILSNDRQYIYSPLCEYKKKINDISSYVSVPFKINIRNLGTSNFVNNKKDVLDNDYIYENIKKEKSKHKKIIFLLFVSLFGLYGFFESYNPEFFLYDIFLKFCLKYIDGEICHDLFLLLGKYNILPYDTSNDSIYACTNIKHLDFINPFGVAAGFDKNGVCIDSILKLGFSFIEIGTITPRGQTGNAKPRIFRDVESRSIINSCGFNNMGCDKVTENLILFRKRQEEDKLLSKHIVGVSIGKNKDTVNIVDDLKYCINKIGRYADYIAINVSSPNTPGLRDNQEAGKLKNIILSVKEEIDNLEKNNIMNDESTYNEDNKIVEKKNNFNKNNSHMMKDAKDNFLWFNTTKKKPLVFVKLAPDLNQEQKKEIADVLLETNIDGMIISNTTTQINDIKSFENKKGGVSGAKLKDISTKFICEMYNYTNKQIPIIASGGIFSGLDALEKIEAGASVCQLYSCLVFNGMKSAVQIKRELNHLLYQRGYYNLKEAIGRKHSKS

| Compound | z-score [1] | z-score [2] | z-score [3] | composite z-score [4] | z-score [5] | z-score [6] | z-score [7] | z-score [8] | z-score [9] | composite z-score [10] |
| --- | --- | --- | --- | --- | --- | --- | --- | --- | --- | --- |
| CN1C(=O)C2C=CC(C(O)c3ccc(I)cc3)N(Nc3ccccc3)C2C1=O (stereo not given) | -1.25 | -0.245 (inactive) | -0.994 (inactive) | -0.359 (inactive) | 0.683 (inactive) | -0.0359 (inactive) | -1.28 (inactive) | -1.4 (inactive) | -1.37 | 0.114 |
| O=C1C2C=CC(C(O)c3ccco3)N(Nc3ccccc3)C2C(=O)N1c1ccccc1 (stereo not given) | 0.875 | -0.633 (inactive) | -0.321 (inactive) | 1.05 (inactive) | -0.283 (inactive) | 0.829 (inactive) | -0.706 (inactive) | 0.154 (inactive) | 0.628 | -0.0264 |
| COCCOC(=O)N1C(=O)[C@@]2(c3cc(C#CC4=CCCCC4)ccc31)[C@H](C(=O)N1CCCCCCC1)[C@H]1C(=O)O[C@H](c3ccccc3)[C@H](c3ccccc3)N1[C@@H]2c1ccc(OCCO)cc1 | 0.111 | -0.145 (inactive) | -0.341 (inactive) | -1.9 (inactive) | 2.26 (inactive) | 1.16 (inactive) | -0.427 (inactive) | -0.311 (inactive) | 0.169 | 0.144 |
| Cc1ccc(N2C(=O)c3ccccc3[C@](C)(C(=O)NCc3ccccc3)[C@@H]2c2ccc(CO)cc2)nc1 | -0.776 | -0.878 (inactive) | 1.13 (inactive) | 1.07 (inactive) | 0.882 (inactive) | 0.741 (inactive) | 0.349 (inactive) | 0.329 (inactive) | 0.994 | -0.0326 |
| CCOC(=O)C=Cc1cc(F)ccc1O | -0.338 | -12.6 (active) | -0.99 (inactive) | -1.09 (inactive) | -0.0727 (inactive) | -23.2 (active) | -1.01 (inactive) | -1.31 (inactive) | -0.935 | -0.196 |
| CCOC(=O)C[C@H]1[C@H](OC(=O)c2ccc(-c3ccccc3)cc2)[C@@H](NC(=O)Cc2ccc(OC)cc2)c2cc(OCCCO)ccc2N1C(=O)Cc1ccc(OC)cc1 | -0.0383 | 0.574 (inactive) | 0.796 (inactive) | 0.593 (inactive) | 0.149 (inactive) | 1.78 (inactive) | 1.01 (inactive) | 0.622 (inactive) | 0.643 | -0.0118 |
| [N-]=[N+]=Nc1ccccc1C[C@@]1(C(=O)O)N=C(c2ccc(OCCCO)cc2)O[C@@H]1c1ccccc1N=[N+]=[N-] | 0.628 | -2.04 (inactive) | -0.988 (inactive) | -0.435 (inactive) | 0.879 (inactive) | -1.23 (inactive) | -0.258 (inactive) | -0.69 (inactive) | -0.955 | -0.0374 |
| CN(C)C(=O)[C@@]1(CCC(=O)OC(C)(C)C)N=C(c2ccc(OCCCO)cc2)O[C@H]1c1ccccc1CN=[N+]=[N-] | 0.891 | 0.481 (inactive) | -1.19 (inactive) | -0.261 (inactive) | 0.317 (inactive) | -0.0065 (inactive) | 0.364 (inactive) | 0.98 (inactive) | 0.885 | -0.0272 |
| COC(=O)[C@@]1(Cc2ccccc2)[C@H]2c3cc(C(=O)N(C)C)n(CCn4cc([N+](=O)[O-])nc4C)c3C[C@H]2CN1C(=O)c1ccccc1 | 0.002 | 0.815 (inactive) | -0.271 (inactive) | -0.831 (inactive) | 1.41 (inactive) | -0.68 (inactive) | -0.211 (inactive) | 0.145 (inactive) | 0.413 | 1.01 |
| O=C1O[C@H](c2ccccc2)[C@H](c2ccccc2)N2[C@H]1[C@@H](C(=O)Nc1nc3ccccc3s1)[C@]1(C(=O)Nc3ccc(C#CC4=CCCCC4)cc31)[C@H]2c1ccc(O)cc1 | 0.98 | -1.03 (inactive) | 0.306 (inactive) | 0.667 (inactive) | 0.517 (inactive) | -0.286 (inactive) | 0.442 (inactive) | 0.382 (inactive) | 0.422 | -0.13 |
| O=C1O[C@H](c2ccccc2)[C@H](c2ccccc2)N2[C@H]1[C@@H](C(=O)N1CCCCCCC1)[C@]1(C(=O)Nc3ccc(C#CC4(O)CCCCCC4)cc31)[C@H]2c1ccc(O)cc1 | 0.114 | -0.101 (inactive) | -0.5 (inactive) | 0.0579 (inactive) | 0.875 (inactive) | 0.74 (inactive) | 0.799 (inactive) | 0.163 (inactive) | 0.295 | 0.322 |
| CC(C)C[C@@H]1NC(=O)[C@@H]2C[C@H](C(=O)NCCCCCC[N+](C)(C)C)[C@H](c3cccc(OCCO)c3)N2C1=O | -0.482 | 0.62 (inactive) | -0.384 (inactive) | -0.317 (inactive) | 0.683 (inactive) | -0.0613 (inactive) | -0.466 (inactive) | -1.15 (inactive) | -0.899 | -0.227 |
| O=C1C2C=CC(C(O)c3ccc(I)cc3)N(Nc3ccccc3)C2C(=O)N1c1ccccc1 (stereo not given) | -1.04 | -2.16 (inactive) | -1.38 (inactive) | 0.45 (inactive) | 1.58 (inactive) | -0.208 (inactive) | -1.07 (inactive) | -0.28 (inactive) | -0.312 | 0.162 |
| CC1(C)C(=O)C(c2ccccc2)=C2CN3C(=O)N(CCc4ccccc4)C(=O)C3(Cc3ccc(C(F)(F)F)cc3)C=C21 (stereo not given) | -0.967 | 1.72 (inactive) | -1.33 (inactive) | 0.46 (inactive) | 0.0539 (inactive) | 1.9 (inactive) | -1.01 (inactive) | -0.756 (inactive) | -1.03 | 0.0322 |
| CC(C)C[C@@H]1NC(=O)CNC(=O)[C@@]23C(=O)N[C@@H](Cc4ccccc4)C2[C@H](C)[C@@]2(C)O[C@H]2C3/C=C/C/C=C\CNC1=O (stereo not given in full) | 0.544 | 0.205 (inactive) | 0.339 (inactive) | 0.084 (inactive) | 1.31 (inactive) | 0.0082 (inactive) | 0.387 (inactive) | 0.394 (inactive) | 0.663 | -0.164 |
| C=CCN1C(=O)[C@]2(O[C@H](CCO)[C@@H]([Si](C)(C)c3ccc(OC)cc3)[C@@H]2C)c2cc(NC(=O)c3ccc(OC)cc3)ccc21 | -4.24 | -1.07 (inactive) | -4.56 (inactive) | -0.224 (inactive) | 1.98 (inactive) | 2.23 (inactive) | 0.626 (inactive) | -0.723 (inactive) | -6.22 | 0.401 |
| COc1cc2c(cc1OC)CN(C(=O)[C@@H]1[C@H]3C(=O)O[C@H](c4ccccc4)[C@H](c4ccccc4)N3[C@H](c3ccc(O)cc3)[C@@]13C(=O)Nc1ccc(C#CCCO)cc13)CC2 | 0.0462 | 1.03 (inactive) | -1.22 (inactive) | 0.838 (inactive) | 1.2 (inactive) | 1.66 (inactive) | 0.437 (inactive) | 0.258 (inactive) | -0.657 | -0.269 |
| C=CC[C@H](OC(=O)Nc1ccc(SC)cc1)c1ccc(OCCO)cc1 | 0.826 | -3.71 (inactive) | 0.819 (inactive) | -1.51 (inactive) | 0.119 (inactive) | 1.07 (inactive) | -0.0217 (inactive) | -0.254 (inactive) | 0.194 | 0.0264 |
| C=C(/C(=C/C[C@@H](OC(C)=O)c1ccc(OCCO)cc1)c1cc(C(=O)OC)ccc1OC)C(C)C | -0.459 | -0.0855 (inactive) | -0.53 (inactive) | -5.7 (inactive) | 0.437 (inactive) | 0.492 (inactive) | -0.0333 (inactive) | 0.0954 (inactive) | -0.161 | 0.0546 |
| CN1C(=O)C2C(C1=O)C1C=C(CCCO)C2C(C2CC2)N1Cc1cc2c(cc1Br)OCO2 (stereo not given) | -0.622 | -0.975 (inactive) | -1 (inactive) | -0.341 (inactive) | 0.0721 (inactive) | 0.0644 (inactive) | -0.344 (inactive) | -0.291 (inactive) | -0.543 | -0.113 |
| COc1cc(NN2C(C(O)c3ccc(I)cc3)C=CC3C(=O)N(c4ccccc4)C(=O)C32)cc(OC)c1OC (stereo not given) | -1.35 | 0.645 (inactive) | -0.694 (inactive) | -0.755 (inactive) | 0.835 (inactive) | 0.0247 (inactive) | 0.456 (inactive) | 0.176 (inactive) | -1.34 | 0.162 |
